Assay results: paper PMC12820563, “FoxP3 forms a head-to-head dimer in vivo and stabilizes its multimerization on adjacent microsatellites”
Whole data set: some 16,000 sequences, median “rpm ratio (pull-down/input)” near 0.94, cut for the highest 2% near 1.7. What follows is part of a selection rich in the highest values, with near analogues and random picks from the rest.

Biological target: T1, MBP-FoxP1dN (Mus musculus, UniProt P58462 326-579)
T1 sequence: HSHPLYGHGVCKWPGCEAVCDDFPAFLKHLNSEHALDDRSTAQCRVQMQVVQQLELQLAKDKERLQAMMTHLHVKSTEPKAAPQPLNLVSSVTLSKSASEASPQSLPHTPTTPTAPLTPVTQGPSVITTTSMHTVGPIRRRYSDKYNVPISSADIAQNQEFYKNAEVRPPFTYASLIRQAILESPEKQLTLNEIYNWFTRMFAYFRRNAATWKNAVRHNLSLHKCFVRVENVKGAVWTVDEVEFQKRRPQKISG
Test: PD-seq (MBP pull-down with sequencing); 20 mM Tris-HCl pH 7.5, 100 mM NaCl, 1.5 mM MgCl2, 0.4 uM protein, 0.1 uM dsDNA library, 30 min, room temperature, amylose pull-down; high values mean tight binding
Details: protein: recombinant; tags: His6-MBP; chain copies: 2; dsDNA, one strand shown
In short: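 In Tris pH 7.5 buffer with NaCl and MgCl2, 0.4 µM His6-MBP-tagged mouse FoxP3 or FoxP1 fragment lacking the N-terminus, from E. coli, met 0.1 µM Klenow-filled double-stranded degenerate DNA library for 30 min at room temperature. Three washes on amylose resin followed capture of the complexes, then proteinase K release of DNA, PCR barcoding and Illumina sequencing. Binding is taken as pooled-replicate reads-per-million enrichment of pull-down relative to input.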

Sequence | binding signal
GATGATTGTTCTCCCAGCTGATGAATTCGTTCAATCGAGTAAACAAATTTTCCTAATCTTTCTGTTCAAGCGCCATCTAC | 0.909 RPM ratio (pull-down/input)
GATGATTGTTCTCCCAGCTGATGAATTGCCAGTCTCGAGTAAACAAATTTTCCTAATCTTTCTGTTCAAGCGCCATCTAC | 0.829 RPM ratio (pull-down/input)
GATGATTGTTCTCCCAGCTGATGAATTCGAATCTTCGAGTAAACAAATTTTCCTAATCTTTCTGTTCAAGCGCCATCTAC | 0.84 RPM ratio (pull-down/input)
GATGATTGTTCTCCCAGCTGATGAATTGAACTTTTCGAGTAAACAAATTTTCCTAATCTTTCTGTTCAAGCGCCATCTAC | 0.887 RPM ratio (pull-down/input)
GATGATTGTTCTCCCAGCTGATGAATTCTTATGTTCGAGTAAACAAATTTTCCTAATCTTTCTGTTCAAGCGCCATCTAC | 1.21 RPM ratio (pull-down/input)
GATGATTGTTCTCCCAGCTGATGAATTCTCTTATTCGAGTAAACAAATTTTCCTAATCTTTCTGTTCAAGCGCCATCTAC | 0.995 RPM ratio (pull-down/input)
GATGATTGTTCTCCCAGCTGATGAATTACGTCGCTCGAGTAAACAAATTTTCCTAATCTTTCTGTTCAAGCGCCATCTAC | 1.02 RPM ratio (pull-down/input)
GATGATTGTTCTCCCAGCTGATGAATTGTGTTATTCGAGTAAACAAATTTTCCTAATCTTTCTGTTCAAGCGCCATCTAC | 2.18 RPM ratio (pull-down/input)
GATGATTGTTCTCCCAGCTGATGAATTCGTATTTTCGAGTAAACAAATTTTCCTAATCTTTCTGTTCAAGCGCCATCTAC | 1.67 RPM ratio (pull-down/input)
GATGATTGTTCTCCCAGCTGATGAATTATTTTCATCGAGTAAACAAATTTTCCTAATCTTTCTGTTCAAGCGCCATCTAC | 1.27 RPM ratio (pull-down/input)
GATGATTGTTCTCCCAGCTGATGAATTAATTATTTCGAGTAAACAAATTTTCCTAATCTTTCTGTTCAAGCGCCATCTAC | 1.12 RPM ratio (pull-down/input)
GATGATTGTTCTCCCAGCTGATGAATTTCTTGCATCGAGTAAACAAATTTTCCTAATCTTTCTGTTCAAGCGCCATCTAC | 1.27 RPM ratio (pull-down/input)
GATGATTGTTCTCCCAGCTGATGAATTCTTTTGCTCGAGTAAACAAATTTTCCTAATCTTTCTGTTCAAGCGCCATCTAC | 0.898 RPM ratio (pull-down/input)
GATGATTGTTCTCCCAGCTGATGAATTGGTTGGTTCGAGTAAACAAATTTTCCTAATCTTTCTGTTCAAGCGCCATCTAC | 1 RPM ratio (pull-down/input)
GATGATTGTTCTCCCAGCTGATGAATTCCTGATGTCGAGTAAACAAATTTTCCTAATCTTTCTGTTCAAGCGCCATCTAC | 1.08 RPM ratio (pull-down/input)
GATGATTGTTCTCCCAGCTGATGAATTATTTCTGTCGAGTAAACAAATTTTCCTAATCTTTCTGTTCAAGCGCCATCTAC | 1.11 RPM ratio (pull-down/input)
GATGATTGTTCTCCCAGCTGATGAATTGTTCCGATCGAGTAAACAAATTTTCCTAATCTTTCTGTTCAAGCGCCATCTAC | 1.04 RPM ratio (pull-down/input)
GATGATTGTTCTCCCAGCTGATGAATTCTTGTATTCGAGTAAACAAATTTTCCTAATCTTTCTGTTCAAGCGCCATCTAC | 1.72 RPM ratio (pull-down/input)
GATGATTGTTCTCCCAGCTGATGAATTATCTGATTCGAGTAAACAAATTTTCCTAATCTTTCTGTTCAAGCGCCATCTAC | 0.984 RPM ratio (pull-down/input)
GATGATTGTTCTCCCAGCTGATGAATTAACACGCTCGAGTAAACAAATTTTCCTAATCTTTCTGTTCAAGCGCCATCTAC | 1.02 RPM ratio (pull-down/input)
GATGATTGTTCTCCCAGCTGATGAATTCAATTGATCGAGTAAACAAATTTTCCTAATCTTTCTGTTCAAGCGCCATCTAC | 1.02 RPM ratio (pull-down/input)

Sequence | binding signal
GATGATTGTTCTCCCAGCTGATGAATTCGACATATCGAGTAAACAAATTTTCCTAATCTTTCTGTTCAAGCGCCATCTAC | 0.996 RPM ratio (pull-down/input)
GATGATTGTTCTCCCAGCTGATGAATTATGTAAATCGAGTAAACAAATTTTCCTAATCTTTCTGTTCAAGCGCCATCTAC | 1.47 RPM ratio (pull-down/input)
GATGATTGTTCTCCCAGCTGATGAATTAGTGTGTTCGAGTAAACAAATTTTCCTAATCTTTCTGTTCAAGCGCCATCTAC | 1.35 RPM ratio (pull-down/input)
GATGATTGTTCTCCCAGCTGATGAATTAGATTTCTCGAGTAAACAAATTTTCCTAATCTTTCTGTTCAAGCGCCATCTAC | 0.85 RPM ratio (pull-down/input)
GATGATTGTTCTCCCAGCTGATGAATTTCGTTAATCGAGTAAACAAATTTTCCTAATCTTTCTGTTCAAGCGCCATCTAC | 0.996 RPM ratio (pull-down/input)
GATGATTGTTCTCCCAGCTGATGAATTCTCGGCCTCGAGTAAACAAATTTTCCTAATCTTTCTGTTCAAGCGCCATCTAC | 0.731 RPM ratio (pull-down/input)
GATGATTGTTCTCCCAGCTGATGAATTCCTTGTTTCGAGTAAACAAATTTTCCTAATCTTTCTGTTCAAGCGCCATCTAC | 0.969 RPM ratio (pull-down/input)
GATGATTGTTCTCCCAGCTGATGAATTATGTTGTTCGAGTAAACAAATTTTCCTAATCTTTCTGTTCAAGCGCCATCTAC | 2.67 RPM ratio (pull-down/input)
GATGATTGTTCTCCCAGCTGATGAATTTGTTTATTCGAGTAAACAAATTTTCCTAATCTTTCTGTTCAAGCGCCATCTAC | 2.89 RPM ratio (pull-down/input)
GATGATTGTTCTCCCAGCTGATGAATTCTAAACATCGAGTAAACAAATTTTCCTAATCTTTCTGTTCAAGCGCCATCTAC | 2.07 RPM ratio (pull-down/input)
GATGATTGTTCTCCCAGCTGATGAATTGTCAACATCGAGTAAACAAATTTTCCTAATCTTTCTGTTCAAGCGCCATCTAC | 2.76 RPM ratio (pull-down/input)
GATGATTGTTCTCCCAGCTGATGAATTGCTGTTGTCGAGTAAACAAATTTTCCTAATCTTTCTGTTCAAGCGCCATCTAC | 2.5 RPM ratio (pull-down/input)
GATGATTGTTCTCCCAGCTGATGAATTTTACTAATCGAGTAAACAAATTTTCCTAATCTTTCTGTTCAAGCGCCATCTAC | 1.14 RPM ratio (pull-down/input)
GATGATTGTTCTCCCAGCTGATGAATTGTAGTGCTCGAGTAAACAAATTTTCCTAATCTTTCTGTTCAAGCGCCATCTAC | 1.04 RPM ratio (pull-down/input)
GATGATTGTTCTCCCAGCTGATGAATTCATGCATTCGAGTAAACAAATTTTCCTAATCTTTCTGTTCAAGCGCCATCTAC | 1.29 RPM ratio (pull-down/input)
GATGATTGTTCTCCCAGCTGATGAATTTTGTTTTTCGAGTAAACAAATTTTCCTAATCTTTCTGTTCAAGCGCCATCTAC | 2.75 RPM ratio (pull-down/input)
GATGATTGTTCTCCCAGCTGATGAATTCGCATAATCGAGTAAACAAATTTTCCTAATCTTTCTGTTCAAGCGCCATCTAC | 1.22 RPM ratio (pull-down/input)
GATGATTGTTCTCCCAGCTGATGAATTCCCTCGGTCGAGTAAACAAATTTTCCTAATCTTTCTGTTCAAGCGCCATCTAC | 0.759 RPM ratio (pull-down/input)
GATGATTGTTCTCCCAGCTGATGAATTGGTTTGTTCGAGTAAACAAATTTTCCTAATCTTTCTGTTCAAGCGCCATCTAC | 1.13 RPM ratio (pull-down/input)
GATGATTGTTCTCCCAGCTGATGAATTCTTATTTTCGAGTAAACAAATTTTCCTAATCTTTCTGTTCAAGCGCCATCTAC | 2.25 RPM ratio (pull-down/input)
GATGATTGTTCTCCCAGCTGATGAATTGCGTACCTCGAGTAAACAAATTTTCCTAATCTTTCTGTTCAAGCGCCATCTAC | 1.09 RPM ratio (pull-down/input)

Sequence | binding signal
GATGATTGTTCTCCCAGCTGATGAATTGAGGTCTTCGAGTAAACAAATTTTCCTAATCTTTCTGTTCAAGCGCCATCTAC | 0.786 RPM ratio (pull-down/input)
GATGATTGTTCTCCCAGCTGATGAATTTCAAATATCGAGTAAACAAATTTTCCTAATCTTTCTGTTCAAGCGCCATCTAC | 0.914 RPM ratio (pull-down/input)
GATGATTGTTCTCCCAGCTGATGAATTATATTCCTCGAGTAAACAAATTTTCCTAATCTTTCTGTTCAAGCGCCATCTAC | 0.968 RPM ratio (pull-down/input)
GATGATTGTTCTCCCAGCTGATGAATTCCTTTATTCGAGTAAACAAATTTTCCTAATCTTTCTGTTCAAGCGCCATCTAC | 0.944 RPM ratio (pull-down/input)
GATGATTGTTCTCCCAGCTGATGAATTCCTCAAGTCGAGTAAACAAATTTTCCTAATCTTTCTGTTCAAGCGCCATCTAC | 0.819 RPM ratio (pull-down/input)
GATGATTGTTCTCCCAGCTGATGAATTACTCACATCGAGTAAACAAATTTTCCTAATCTTTCTGTTCAAGCGCCATCTAC | 1.28 RPM ratio (pull-down/input)
GATGATTGTTCTCCCAGCTGATGAATTCTTAGTATCGAGTAAACAAATTTTCCTAATCTTTCTGTTCAAGCGCCATCTAC | 0.963 RPM ratio (pull-down/input)
GATGATTGTTCTCCCAGCTGATGAATTAAACAGGTCGAGTAAACAAATTTTCCTAATCTTTCTGTTCAAGCGCCATCTAC | 1.21 RPM ratio (pull-down/input)
GATGATTGTTCTCCCAGCTGATGAATTGCTGATTTCGAGTAAACAAATTTTCCTAATCTTTCTGTTCAAGCGCCATCTAC | 1.31 RPM ratio (pull-down/input)
GATGATTGTTCTCCCAGCTGATGAATTCTGGAGATCGAGTAAACAAATTTTCCTAATCTTTCTGTTCAAGCGCCATCTAC | 0.812 RPM ratio (pull-down/input)
GATGATTGTTCTCCCAGCTGATGAATTTCTATAATCGAGTAAACAAATTTTCCTAATCTTTCTGTTCAAGCGCCATCTAC | 1.1 RPM ratio (pull-down/input)
GATGATTGTTCTCCCAGCTGATGAATTTTTTGATTCGAGTAAACAAATTTTCCTAATCTTTCTGTTCAAGCGCCATCTAC | 1.02 RPM ratio (pull-down/input)
GATGATTGTTCTCCCAGCTGATGAATTATTGATATCGAGTAAACAAATTTTCCTAATCTTTCTGTTCAAGCGCCATCTAC | 1.53 RPM ratio (pull-down/input)
GATGATTGTTCTCCCAGCTGATGAATTTTGCATCTCGAGTAAACAAATTTTCCTAATCTTTCTGTTCAAGCGCCATCTAC | 1.52 RPM ratio (pull-down/input)
GATGATTGTTCTCCCAGCTGATGAATTTCTGTTGTCGAGTAAACAAATTTTCCTAATCTTTCTGTTCAAGCGCCATCTAC | 2.16 RPM ratio (pull-down/input)
GATGATTGTTCTCCCAGCTGATGAATTGGTTTGGTCGAGTAAACAAATTTTCCTAATCTTTCTGTTCAAGCGCCATCTAC | 0.947 RPM ratio (pull-down/input)
GATGATTGTTCTCCCAGCTGATGAATTTACTGTTTCGAGTAAACAAATTTTCCTAATCTTTCTGTTCAAGCGCCATCTAC | 1.35 RPM ratio (pull-down/input)
GATGATTGTTCTCCCAGCTGATGAATTCATATTTTCGAGTAAACAAATTTTCCTAATCTTTCTGTTCAAGCGCCATCTAC | 1.74 RPM ratio (pull-down/input)
GATGATTGTTCTCCCAGCTGATGAATTTATTTAGTCGAGTAAACAAATTTTCCTAATCTTTCTGTTCAAGCGCCATCTAC | 1.76 RPM ratio (pull-down/input)
GATGATTGTTCTCCCAGCTGATGAATTCGTCTACTCGAGTAAACAAATTTTCCTAATCTTTCTGTTCAAGCGCCATCTAC | 0.938 RPM ratio (pull-down/input)
GATGATTGTTCTCCCAGCTGATGAATTATGTCGCTCGAGTAAACAAATTTTCCTAATCTTTCTGTTCAAGCGCCATCTAC | 1.01 RPM ratio (pull-down/input)
